# Experimental data: PubChem BioAssay (Tox21)
# Values joined by “and” are separate entries in the source; they are usually repeats but may differ in a detail not shown here. Equal entries are not always repeated. Records with an inconclusive call do not appear. Where a call stands in place of a potency, no number is given. Some compounds were tested as several samples or in several runs, with calls that do not always agree. Active and inactive are the calls of the source. Unless noted, calls come from the whole dose curve.
# What was measured:
# [1] = Nuclear factor erythroid 2-related factor 2/antioxidant responsive element (Nrf2/ARE) small molecule agonists: qHTS cell viability counter screen in human keratinocytes (AID 1919968; active = well fitted curve in the direction sought with a large enough effect in the repeat runs; an effect the other way counts as inactive or inconclusive; note: nearly all actives have a fitted effect of over 55% in size; note: potency is the fitted concentration of half-maximal effect)
# Summary of the method: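 KeratinoSens HaCaT cells, 1,500/well, preincubated 5 h, then exposed to compounds in DMSO for 23 h at 37 C/5% CO2. Viability read as CellTiter-Fluor fluorescence after 1 h, in the same wells as the ARE-luciferase read.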
# [2] = Nuclear factor erythroid 2-related factor 2/antioxidant responsive element (Nrf2/ARE) small molecule agonists: luciferase reporter gene qHTS assay in human keratinocytes (AID 1919969); note: nearly all actives have a fitted effect of over 35% in size; note: potency is the fitted concentration of half-maximal effect
# [3] = target: Gonadotropin-releasing hormone receptor (Homo sapiens) (UniProt P30968); assay: Human gonadotropin-releasing hormone receptor (GnRHR) small molecule agonists, calcium flux assay in GnRHR-HEK293 cells (AID 1920063); note: nearly all actives have a fitted effect of over 35% in size
# Summary of the method: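 HEK293 cells stably expressing human GnRHR were dye-loaded for 1 h at 37 C. Compound was added in agonist mode and fluorescence (Ex/Em 480/540) recorded kinetically for 3 min. Fifteen concentrations, triplicates.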
# [4] = target: KiSS-1 receptor (Homo sapiens) (UniProt Q969F8); assay: Human kisspeptin (KISS1R) small molecule agonists, calcium flux assay in KISS1R-HEK293 cells (AID 1920064; active = well fitted curve in the direction sought with a large enough effect in the repeat runs; an effect the other way counts as inactive or inconclusive)
# Summary of the method: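 HEK293 cells stably expressing human KISS1R were loaded with calcium dye for 1 h at 37 C, then given compound; fluorescence (Ex/Em 480/540) was read kinetically for 3 min. Fifteen concentrations, triplicate.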
# [5] = G protein-coupled receptor (GPCR) small molecule agonists, calcium flux assay: HEK293 wild type cell line counter screen (AID 1920065)
# Summary of the method: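 Wild-type HEK293 cells plated 18 h, loaded with calcium dye 1 h at 37 C, then compounds added in agonist mode (ATP as positive control). Kinetic fluorescence Ex/Em 480/540 recorded 3 min at 1 sec intervals; 15 concentrations, triplicate.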
# [6] = p53 small molecule agonists, cell-based qHTS assay with human liver microsomes: qHTS cell viability counter screen (AID 1963579); note: nearly all actives have a fitted effect of over 45% in size
# Summary of the method: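 Seed p53RE-bla cells at 4,000 per well; incubate 5 h at 37 C; add compound, human liver microsomes and NADPH; incubate 16 h at 37 C; add CellTiter-Glo; after 30 min at room temperature, read luminescence.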
# [7] = p53 small molecule agonists, cell-based qHTS assay with rat liver microsomes: qHTS cell viability counter screen (AID 1963580); note: nearly all actives have a fitted effect of over 45% in size
# Summary of the method: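 p53RE-bla HCT-116 cells (4,000/well) rested 5 h at 37 C, then given Tox21 compounds in DMSO with rat liver microsomes (0.5 mg/mL final) plus NADPH (0.5 mg/mL final) for 16 h at 37 C. Viability read by CellTiter-Glo luminescence after 30 min at room temperature.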
# [8] = target: 5-hydroxytryptamine receptor 2A (Homo sapiens) (UniProt P28223); assay: 5-hydroxytryptamine receptor 2A (HTR2A) small molecule antagonists, cell-based qHTS assay (AID 1963586); note: nearly all actives have a fitted effect of over 45% in size; note: potency is the fitted concentration of half-maximal effect
# Summary of the method: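 Antagonist-mode intracellular calcium assay: DOI (4 nM) added after 5 min compound pre-incubation at room temperature to dye-loaded HTR2A-CHO cells. Fluorescence followed for 3 min, sampled every second.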
# [9] = target: 5-hydroxytryptamine receptor 2A (Homo sapiens) (UniProt P28223); assay: 5-hydroxytryptamine receptor 2A (HTR2A) small molecule agonists, cell-based qHTS assay (AID 1963587); note: nearly all actives have a fitted effect of over 30% in size; note: potency is the fitted concentration of half-maximal effect
# Summary of the method: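 HTR2A-CHO cells, plated 18 h at 37 C/5% CO2, dye-loaded 1 h at 37 C; compounds in DMSO added by pin tool (agonist mode). Intracellular calcium flux read as kinetic fluorescence on FDSS over 2 min at 1 s intervals.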
# [10] = target: Muscarinic acetylcholine receptor M1 (Homo sapiens) (UniProt P11229); assay: Cholinergic receptor muscarinic 1 (CHRM1) small molecule antagonists, cell-based qHTS assay (AID 1963588); note: nearly all actives have a fitted effect of over 40% in size; note: potency is the fitted concentration of half-maximal effect
# Summary of the method: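 CHRM1-CHO calcium-flux assay, antagonist mode. Cells were seeded 18 h, dye-loaded 1 h at 37 C and given compound for 5 min at RT, then acetylcholine was added at 50nM. FDSS fluorescence was read 3 min; 15 concentrations, three runs.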
# [11] = target: Muscarinic acetylcholine receptor M1 (Homo sapiens) (UniProt P11229); assay: Cholinergic receptor muscarinic 1 (CHRM1) small molecule agonists, cell-based qHTS assay (AID 1963589); note: nearly all actives have a fitted effect of over 35% in size
# Summary of the method: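 CHO cells stably expressing human CHRM1 were loaded with calcium dye for 1 h at 37 C, then compound was added in agonist mode. Intracellular calcium fluorescence was followed kinetically at 1 s intervals. Fifteen concentrations were tested in three independent runs.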
# [12] = cAMP Responsive Elements (CRE) small molecule agonists, cell-based qHTS assay (AID 1963590)
# Summary of the method: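 CRE-bla HEK 293T cells, 2,000/well in DMEM with 10% dialyzed FBS and 25 mM HEPES, pre-incubated 18 h at 37 C, then exposed to compound 3 h at 37 C. Beta-lactamase reporter read with LiveBLAzer B/G FRET substrate after 2 h at room temperature.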
# [13] = cAMP Responsive Elements (CRE) small molecule antagonists, cell-based qHTS assay (AID 1963591; active = well fitted inhibition curve with a large enough effect in the signal ratio in the repeat runs, not every such curve was filed as active; the % refers to the signal ratio)
# Summary of the method: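 CRE-bla HEK293T cells plated 18 h, then given compound plus NKH477 at 0.25 uM final for 3 h at 37C. Beta-lactamase reporter read with LiveBLAzer B/G FRET substrate after 2 h at room temperature.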
# [14] = target: Beta-2 adrenergic receptor (Homo sapiens) (UniProt P07550); assay: Adrenergic beta2 receptor (ADRB2) small molecule antagonists, cell-based qHTS assay (AID 1963592); note: series mostly up to about 92 µM; nearly all actives have a fitted effect of over 50% in size
# Summary of the method: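 Cells (CHO, stable ADRB2 overexpression) incubated 18-20hr at 37C; compounds added from DMSO; agonist mix (1nM isoproterenol, 100uM IBMX, 25uM Ro-20-1724) added; 0.5hr RT; d2-cAMP and anti-cAMP-cryptate added; 1hr RT; 665/615 nm read.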
# [15] = target: Beta-2 adrenergic receptor (Homo sapiens) (UniProt P07550); assay: Adrenergic beta2 receptor (ADRB2) small molecule agonists, cell-based qHTS assay (AID 1963593);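 note: CHO cells stably overexpressing human ADRB2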
# Summary of the method: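 CHO cells stably over-expressing ADRB2 were plated overnight at 37C, then dosed with compounds plus a stimulation mix containing 100uM IBMX and 25uM Ro-20-1724 for 0.5hr at room temperature. cAMP was measured by HTRF competition, 1hr.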
# [16] = target: D(2) dopamine receptor (Homo sapiens) (UniProt P14416); assay: Dopamine D2 receptor (DRD2) small molecule agonists, cell-based qHTS assay (AID 1963594); note: nearly all actives have a fitted effect of over 35% in size
# Summary of the method: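 HEK293 cells stably expressing DRD2 were cultured 24 h at 37 C, then given Ro20-1724 (0.1 mM final) and compounds for 10 min at room temperature. NKH477 (200nM) was then added for 30 min. cAMP was read by HTRF.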
# [17] = target: D(2) dopamine receptor (Homo sapiens) (UniProt P14416); assay: Dopamine D2 receptor (DRD2) small molecule antagonists, cell-based qHTS assay (AID 1963595; active = well fitted inhibition curve with a large enough effect in the signal ratio in the repeat runs, with a control signal flat; the % refers to the signal ratio)
# Summary of the method: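 Human DRD2 antagonist qHTS measuring cAMP by HTRF. The cells are exposed to compound for 10 min, then to NKH477 (200 nM) and quinpirole (12 nM) for 30 min at RT, with Ro20-1724 (0.1 mM) present throughout.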
# [18] = p53 small molecule agonists, cell-based qHTS assay (AID 1963582; active = well fitted activation curve with a large enough effect in the signal ratio in the repeat runs, not every such curve was filed as active; the % refers to the signal ratio)
# Summary of the method: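 p53RE-bla reporter cells, compounds added in DMSO after 5 h plating, incubated 16 h at 37 C. Beta-lactamase read via 2 h room-temperature LiveBLAzer B/G FRET substrate, fluorescence intensity.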
# [19] = p53 small molecule agonists, cell-based qHTS assay with rat liver microsomes (AID 1963578)
# Summary of the method: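 Fluorescence from a beta-lactamase reporter under a p53 response element was measured after cells had been incubated 16 h at 37 C with test compound and rat liver microsomes plus NADPH (0.5 mg/mL final each).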
# [20] = p53 small molecule agonists, cell-based qHTS assay: qHTS cell viability counter screen (AID 1963581); note: nearly all actives have a fitted effect of over 45% in size
# Summary of the method: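 p53RE-bla HCT-116 cells, compounds added 5 h after plating and incubated 16 h at 37 C. Cytotoxicity measured in the same wells as intracellular ATP by CellTiter-Glo luminescence after 30 min at room temperature.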
# Chain of 5-hydroxytryptamine receptor 2A (Homo sapiens) (P28223 whole entry, looked up): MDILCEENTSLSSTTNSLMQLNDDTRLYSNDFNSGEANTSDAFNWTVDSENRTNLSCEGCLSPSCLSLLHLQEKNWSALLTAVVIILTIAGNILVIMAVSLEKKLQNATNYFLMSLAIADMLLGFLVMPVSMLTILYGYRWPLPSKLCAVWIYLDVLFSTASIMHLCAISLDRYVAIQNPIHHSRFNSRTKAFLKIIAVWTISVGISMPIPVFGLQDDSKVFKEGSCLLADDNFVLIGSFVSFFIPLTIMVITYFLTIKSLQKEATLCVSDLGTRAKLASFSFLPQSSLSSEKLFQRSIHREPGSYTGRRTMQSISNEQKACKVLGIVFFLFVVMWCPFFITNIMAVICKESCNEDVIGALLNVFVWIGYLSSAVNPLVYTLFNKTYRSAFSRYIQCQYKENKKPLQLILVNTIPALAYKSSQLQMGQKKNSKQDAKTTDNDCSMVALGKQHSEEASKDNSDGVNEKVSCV
# Chain of Muscarinic acetylcholine receptor M1 (Homo sapiens) (P11229 whole entry, looked up): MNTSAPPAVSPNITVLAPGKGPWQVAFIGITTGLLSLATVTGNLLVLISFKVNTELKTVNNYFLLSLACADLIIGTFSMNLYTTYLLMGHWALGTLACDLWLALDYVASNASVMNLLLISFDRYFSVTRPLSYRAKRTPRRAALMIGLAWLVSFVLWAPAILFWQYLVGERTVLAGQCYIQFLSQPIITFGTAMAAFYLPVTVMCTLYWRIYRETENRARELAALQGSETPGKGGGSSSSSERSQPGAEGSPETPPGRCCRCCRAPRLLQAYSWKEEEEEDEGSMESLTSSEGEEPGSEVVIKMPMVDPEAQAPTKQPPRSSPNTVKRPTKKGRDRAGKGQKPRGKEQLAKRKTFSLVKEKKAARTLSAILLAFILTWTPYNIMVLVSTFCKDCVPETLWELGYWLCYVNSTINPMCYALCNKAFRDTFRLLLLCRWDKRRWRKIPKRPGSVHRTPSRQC
# Chain of Gonadotropin-releasing hormone receptor (Homo sapiens) (P30968 whole entry, looked up): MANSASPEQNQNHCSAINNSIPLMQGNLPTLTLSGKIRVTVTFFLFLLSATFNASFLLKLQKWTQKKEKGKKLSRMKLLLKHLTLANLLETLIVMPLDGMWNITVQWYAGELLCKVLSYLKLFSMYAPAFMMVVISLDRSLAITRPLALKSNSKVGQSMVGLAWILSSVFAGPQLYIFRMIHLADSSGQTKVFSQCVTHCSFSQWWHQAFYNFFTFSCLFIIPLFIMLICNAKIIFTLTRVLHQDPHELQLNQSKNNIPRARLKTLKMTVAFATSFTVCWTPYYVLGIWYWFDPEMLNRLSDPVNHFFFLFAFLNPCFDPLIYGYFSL
# Chain of Beta-2 adrenergic receptor (Homo sapiens) (P07550 whole entry, looked up): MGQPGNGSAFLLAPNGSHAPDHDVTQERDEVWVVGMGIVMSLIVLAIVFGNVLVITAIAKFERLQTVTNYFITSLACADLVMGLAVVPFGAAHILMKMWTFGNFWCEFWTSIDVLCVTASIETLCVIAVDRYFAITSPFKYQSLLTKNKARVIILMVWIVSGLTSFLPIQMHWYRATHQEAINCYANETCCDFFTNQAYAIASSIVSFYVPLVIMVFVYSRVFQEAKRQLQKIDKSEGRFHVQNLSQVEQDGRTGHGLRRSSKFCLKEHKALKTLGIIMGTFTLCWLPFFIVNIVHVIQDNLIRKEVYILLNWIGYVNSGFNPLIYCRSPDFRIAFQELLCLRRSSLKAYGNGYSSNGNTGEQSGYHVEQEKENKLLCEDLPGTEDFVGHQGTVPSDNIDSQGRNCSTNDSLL
# Chain of KiSS-1 receptor (Homo sapiens) (Q969F8 whole entry, looked up): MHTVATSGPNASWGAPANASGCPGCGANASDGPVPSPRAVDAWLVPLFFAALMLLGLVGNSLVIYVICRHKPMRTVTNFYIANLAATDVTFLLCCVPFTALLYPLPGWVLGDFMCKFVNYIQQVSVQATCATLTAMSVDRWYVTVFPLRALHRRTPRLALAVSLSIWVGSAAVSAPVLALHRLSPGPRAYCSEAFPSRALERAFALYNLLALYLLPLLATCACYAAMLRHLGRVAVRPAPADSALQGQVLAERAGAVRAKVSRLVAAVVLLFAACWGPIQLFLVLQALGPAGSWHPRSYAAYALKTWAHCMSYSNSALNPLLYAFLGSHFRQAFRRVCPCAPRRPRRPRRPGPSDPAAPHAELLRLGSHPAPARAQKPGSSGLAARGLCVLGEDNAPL
# Chain of D(2) dopamine receptor (Homo sapiens) (P14416 whole entry, looked up): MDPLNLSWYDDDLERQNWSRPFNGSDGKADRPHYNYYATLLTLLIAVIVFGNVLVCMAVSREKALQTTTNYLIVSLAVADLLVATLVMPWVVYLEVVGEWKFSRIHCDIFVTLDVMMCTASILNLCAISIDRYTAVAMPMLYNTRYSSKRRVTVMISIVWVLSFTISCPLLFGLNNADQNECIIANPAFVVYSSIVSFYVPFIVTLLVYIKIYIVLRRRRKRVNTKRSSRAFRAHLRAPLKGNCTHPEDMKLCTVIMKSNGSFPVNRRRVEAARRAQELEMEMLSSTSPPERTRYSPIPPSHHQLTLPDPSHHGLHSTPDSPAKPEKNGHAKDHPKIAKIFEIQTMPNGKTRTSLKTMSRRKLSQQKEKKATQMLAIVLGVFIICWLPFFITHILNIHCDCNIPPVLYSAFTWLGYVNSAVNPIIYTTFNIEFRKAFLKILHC
Compound,Potency [1],Potency [2],Potency [3],Potency [4],Potency [5],Potency [6],Potency [7],Potency [8],Potency [9],Potency [10],Potency [11],Potency [12],Potency [13],Potency [14],Potency [15],Potency [16],Potency [17],Potency [18],Potency [19],Potency [20]
O=Cc1cccc(Oc2ccccc2)c1,inactive,inactive,inactive,inactive,inactive,inactive,inactive,inactive,inactive,inactive,inactive,inactive,inactive,inactive,inactive,inactive,inactive,–,–,–
C=C(C)[C@H]1Cc2c(ccc3c2O[C@@H]2COc4cc(OC)c(OC)cc4[C@@H]2C3=O)O1,inactive and 29.8 nM (active),13.9 µM (active) and 13.7 µM (active) and inactive,inactive,inactive,inactive,inactive,inactive,–,–,–,–,–,inactive,inactive,inactive,inactive,inactive,–,–,–
COP(N)(=O)SC (stereo not given),inactive,inactive,inactive,inactive,inactive,inactive,inactive,inactive,inactive,inactive,inactive,inactive,inactive,inactive,inactive,inactive,inactive,inactive,–,–
Cc1cnc(C2=NC(C)(C(C)C)C(=O)N2)c(C(=O)O)c1 (stereo not given),inactive,inactive,inactive,inactive,–,inactive,inactive,inactive,inactive,inactive,inactive,inactive,inactive,inactive,inactive,inactive,inactive,inactive,inactive,inactive
O=C(O)C(F)(F)C(F)(F)C(F)(F)C(F)(F)C(F)(F)C(F)(F)F,inactive,inactive,inactive,inactive,–,inactive,inactive,inactive,inactive,inactive,inactive,inactive,inactive,inactive,inactive,inactive,–,inactive,inactive,inactive
C=CC(Cl)CCl (stereo not given),inactive,inactive,inactive,inactive,inactive,inactive,inactive,inactive,inactive,–,inactive,inactive,inactive,inactive,–,inactive,inactive,–,–,inactive
CCn1cc[n+](C)c1,inactive,inactive,inactive,inactive,inactive,inactive,inactive,–,inactive,–,inactive,inactive,inactive,inactive,inactive,inactive,inactive,–,–,inactive
c1ccc(N2CCNCC2)cc1,inactive,inactive,inactive,inactive,–,inactive,inactive,818 nM (active),601 nM (active),inactive,inactive,–,inactive,inactive,–,inactive,inactive,inactive,inactive,inactive
N#Cc1ccc(Cl)cc1,inactive,inactive,inactive,inactive,–,inactive,inactive,inactive,inactive,inactive,inactive,inactive,inactive,inactive,inactive,inactive,inactive,inactive,inactive,inactive
CC(Cl)C(=O)O (stereo not given),inactive,inactive,inactive,inactive,–,inactive,inactive,inactive,inactive,inactive,inactive,inactive,inactive,inactive,inactive,inactive,inactive,inactive,inactive,inactive
CCCC(=O)Cl,inactive,inactive,inactive,inactive,–,inactive,inactive,–,inactive,inactive,–,inactive,inactive,–,inactive,inactive,inactive,inactive,inactive,inactive
COc1cc(OC)nc(Oc2cccc(Oc3nc(OC)cc(OC)n3)c2C(=O)O)n1,inactive,inactive,inactive,inactive,–,inactive,–,inactive,inactive,inactive,inactive,inactive,inactive,inactive,–,inactive,inactive,inactive,inactive,inactive
CN(C)N,inactive,inactive,inactive,inactive,–,–,inactive,inactive,inactive,inactive,inactive,inactive,inactive,inactive,–,inactive,inactive,inactive,inactive,inactive
CC(C)CCCCCOC(=O)c1ccccc1C(=O)OCCCCCC(C)C,inactive,inactive,inactive,inactive,–,inactive,inactive,inactive,inactive,2620 nM (active),inactive,inactive,inactive,inactive,inactive,inactive,inactive,inactive,inactive,inactive
